Laboratory results as given in PubChem BioAssay (Tox21).
Inconclusive results are not listed. Activity calls are given as the source filed them. Calls come from the whole dose curve.

Molecular target: D(2) dopamine receptor (Homo sapiens) (UniProt P14416)
Experiment: Dopamine D2 receptor (DRD2) small molecule agonists, cell-based qHTS assay (AID 1963594); note: nearly all actives have a fitted effect of over 35% in size
Conditions: HEK293-DRD2 cAMP HTRF, agonist mode, 30 min; series mostly up to 92.4 µM; activation: at the top concentration
Text: National Center for Advancing Translational Sciences [NCATS]
Division of Preclinical Innovation [DPI]
U.S. Environmental Protection Agency [EPA]
National Institutes of Environmental Health Sciences [NIEHS]
National Toxicology Program [NTP]
U.S. Food and Drug Administration [FDA]
DRD2 is the D2 subtype of the dopamine receptor, which is coupled to Gi subtype of G protein-coupled receptor. This G protein-coupled receptor inhibits adenylyl cyclase activity. The DRD2-HEK293 cell line stably expressing D2 dopamine receptor can be used for screening agonists and antagonists of interactions between D2 and its ligands. The Hek293-DRD2 cAMP assay is based on HTRF technology. It measures changes of cAMP accumulation in response to Gi coupled GPCR activation or inhibition.
Tox21 Assay Protocol Summary:
DRD2-Hek293 cells were dispensed at 600 cells/3uL/well in 1536-well white plates using a Multidrop Dispenser. After the assay plates were incubated at a 37 C/5% CO2 incubator for 24 h, 1 uL of Ro20-1724 at final concentration of 0.1 mM was transferred to the assay plate by a Flying Reagent Dispenser. Following Ro20-1724 addition, 23 nL of compound dissolved in DMSO, positive controls or DMSO only was added to the assay plates via Wako pintool station. The assay plates were incubated at room temperature for 10 min. Next, 1 uL of NKH477 at 200nM was added into the plates. After the assay plates were incubated at room temperature for an additional 30 min, 2.5 ul/well of cAMP-d2 and 2.5 ul/well of anti-cAMP-cryptate were added respectively into the assay plates using a Flying Reagent Dispenser. The plates were incubated at room temperature for 1 h. The fluorescence intensity in the plates was measured at 340 nm excitation and 665 & 620 nm emission by an Envision plate reader.
% is set by controls: 0 for no effect and ±100 for the full control effect.

Sequence of D(2) dopamine receptor (Homo sapiens) (P14416 whole entry, looked up): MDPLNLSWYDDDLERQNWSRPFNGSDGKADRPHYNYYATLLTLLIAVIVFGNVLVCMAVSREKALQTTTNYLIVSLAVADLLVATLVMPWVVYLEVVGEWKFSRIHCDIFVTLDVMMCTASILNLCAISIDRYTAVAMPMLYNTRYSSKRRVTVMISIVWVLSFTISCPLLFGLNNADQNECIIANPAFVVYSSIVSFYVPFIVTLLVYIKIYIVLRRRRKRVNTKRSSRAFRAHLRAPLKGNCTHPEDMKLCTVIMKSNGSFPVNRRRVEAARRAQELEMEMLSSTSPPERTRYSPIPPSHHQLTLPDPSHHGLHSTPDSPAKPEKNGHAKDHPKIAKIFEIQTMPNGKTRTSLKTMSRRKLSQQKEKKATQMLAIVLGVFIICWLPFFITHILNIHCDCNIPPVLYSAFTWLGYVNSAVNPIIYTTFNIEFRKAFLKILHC

SMILES	activation	Potency
N#CC(Br)(Br)C(N)=O	1.28% (inactive)	–
C=CC(C)(CCC=C(C)C)OC(=O)c1ccccc1N (stereo not given)	-3.34% (inactive)	–
Nc1cc(Cl)ccc1Cl	-1.66% (inactive)	–
O=CC(Br)(Br)Br	0.0318% (inactive)	–
O=[N+]([O-])C(Br)Br	-3.21% (inactive)	–
O=[N+]([O-])c1cc([N+](=O)[O-])c2ccccc2c1	-5.47% (inactive)	–
NC(=O)CI	0.188% (inactive)	–
COc1nn(C(=O)NS(=O)(=O)c2ccccc2OC(F)(F)F)c(=O)n1C	-0.572% (inactive)	–
FC(Cl)(Cl)C(F)(Cl)Cl	7.33% (inactive)	–
CCOP(=O)(O)C(N)=O	-0.987% (inactive)	–
CC(C)(C)c1ccc(O)cc1	–	inactive
Nc1ccccc1C(=O)Oc1ccc2ccccc2c1	-0.201% (inactive)	–
C[N+]1(C)[C@@H]2CC[C@H]1CC(OC(=O)C(CO)c1ccccc1)C2 (stereo not given in full)	7.93% [at 42.5 µM] (inactive)	–
Oc1ccc(C2(c3ccc(O)cc3)CCCCC2)cc1	1.41% (inactive)	–
N#CC(C#N)=C(C#N)C#N	5.83% (inactive)	–
CNNC	-1.96% (inactive)	–
CN/C(=N\[N+](=O)[O-])NCC1CCOC1 (stereo not given)	-9.97% (inactive)	–
CSCCCN=C=S	-4.42% (inactive)	–
COP(=S)(OC)Oc1c(Cl)cc(C)cc1Cl	-8.69% (inactive)	–
CNC(=O)O/N=C(\C)SC	1.54% (inactive)	–

SMILES	activation	Potency
CCc1cc2c(s1)-n1c(C)nnc1CN=C2c1ccccc1Cl	0.152% [at 42.5 µM] (inactive)	–
Nc1c(Br)cc(Br)c2c1C(=O)c1ccccc1C2=O	-0.116% [at 19 µM] (inactive)	–
CC(C)(COCC1CO1)COCC1CO1 (stereo not given)	-3.56% (inactive)	–
CC(C)(C)c1ccc(CCOc2ncnc3ccccc23)cc1	-4.03% (inactive)	–
C(COCC1CO1)OCC1CO1 (stereo not given)	-4.16% (inactive)	–
CNC(=O)Oc1cccc(N=CN(C)C)c1	-2.08% (inactive)	–
c1ccc2c(c1)Sc1ccccc1N2CC1CN2CCC1CC2 (stereo not given)	-11.1% [at 42.5 µM] (inactive)	–
C[C@]12C/C(=C/O)C(=O)C[C@@H]1CC[C@@H]1[C@@H]2CC[C@@]2(C)[C@H]1CC[C@]2(C)O	–	inactive
c1ccc2c(c1)cc1ccc3cccc4ccc2c1c34	6.23% (inactive)	–
CC(Cl)C(C)Cl (stereo not given)	-4.22% (inactive)	–
CN/C(=N\[N+](=O)[O-])NCc1cnc(Cl)s1	0.886% (inactive)	–
Clc1cccc(N2CCNCC2)c1	12.6% [at 42.5 µM] (inactive)	–
CC1COC(Cn2cncn2)(c2ccc(Oc3ccc(Cl)cc3)cc2Cl)O1 (stereo not given)	-14.5% (inactive)	–
CCCN(CCC)C(=O)Cc1c(-c2ccc(Cl)cc2)nc2ccc(Cl)cn12	7.55% [at 42.5 µM] (inactive)	–
O=C1CC[C@@]2(O)[C@H]3Cc4ccc(O)c5c4[C@@]2(CCN3CC2CC2)[C@H]1O5	2% [at 42.5 µM] (inactive)	–
Oc1c(Cl)cccc1Cl	-0.342% (inactive)	–
Cn1cc(C2=C(c3cn(C4CCN(Cc5ccccn5)CC4)c4ccccc34)C(=O)NC2=O)c2ccccc21	0.942% [at 42.5 µM] (inactive)	–
NCCCNCCCN	4.81% (inactive)	–
CC1N=C(N)OC1c1ccccc1 (stereo not given)	-1.27% (inactive)	–
CCCCNP(N)(N)=S	8.26% (inactive)	–
